Experiment [1] is described as follows: Nuclear factor erythroid 2-related factor 2/antioxidant responsive element (Nrf2/ARE) small molecule agonists: qHTS cell viability counter screen in human keratinocytes (AID 1919968; active = well fitted curve in the direction sought with a large enough effect in the repeat runs; an effect the other way counts as inactive or inconclusive; note: nearly all actives have a fitted effect of over 55% in size). In outline: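 CellTiter-Fluor fluorescence, read 1 h after reagent, gave viability in the same wells as the ARE-luciferase assay. KeratinoSens cells (1,500/well) had 23 h compound exposure at 37 C/5% CO2 following 5 h plating.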
(Quantitative high-throughput screening tests each substance at several concentrations.)

Experiment [2] can be described thus: Nuclear factor erythroid 2-related factor 2/antioxidant responsive element (Nrf2/ARE) small molecule agonists: luciferase reporter gene qHTS assay in human keratinocytes (AID 1919969). Note: nearly all actives have a fitted effect of over 35% in size. Note: potency is the fitted concentration of half-maximal effect. A general note: Reporter assays use an easily measured gene product as a stand-in for the process of interest.
Experiment [3] addresses Gonadotropin-releasing hormone receptor (Homo sapiens) (UniProt P30968). Briefly: Human gonadotropin-releasing hormone receptor (GnRHR) small molecule agonists, calcium flux assay in GnRHR-HEK293 cells (AID 1920063). Note: nearly all actives have a fitted effect of over 35% in size. In outline:
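Agonist mode: compounds at 15 concentrations, in triplicate, went onto calcium dye-loaded GnRHR-HEK293 cells. Intracellular calcium was then followed as 480/540 nm fluorescence at 1 s intervals over 3 min.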

Experiment [4] concerns the target KiSS-1 receptor (Homo sapiens) (UniProt Q969F8). Briefly: Human kisspeptin (KISS1R) small molecule agonists, calcium flux assay in KISS1R-HEK293 cells (AID 1920064; active = well fitted curve in the direction sought with a large enough effect in the repeat runs; an effect the other way counts as inactive or inconclusive). In outline: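 Agonist mode: intracellular calcium rise tracked at 1 s intervals over 3 min (480/540 nm) immediately after compound addition to dye-loaded KISS1R-HEK293 stable cells. Each compound tested at 15 concentrations in triplicate.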
A general note: Calcium flux is commonly read through the fluorescence of an indicator in the cells.

Experiment [5] is described as follows: G protein-coupled receptor (GPCR) small molecule agonists, calcium flux assay: HEK293 wild type cell line counter screen (AID 1920065). In outline:
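Calcium flux counter screen: compound added in agonist mode at 15 concentrations in triplicate to dye-loaded parental HEK293 cells. Fluorescence (480/540) read kinetically for 3 min; ATP served as positive control.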

Experiment [6] is described as follows: p53 small molecule agonists, cell-based qHTS assay with human liver microsomes (AID 1963577).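 Note: p53 response element beta-lactamase reporter cells with liver microsomes plus NADPH.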 An outline of the steps: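 Metabolically competent format: test substances, human liver microsomes and NADPH (both 0.5 mg/mL final) incubated with p53RE-bla cells 16 h at 37 C. Beta-lactamase reporter signal then quantified by fluorescence.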
Experiment [7] can be described thus: p53 small molecule agonists, cell-based qHTS assay with rat liver microsomes (AID 1963578). An outline of the steps:
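Each plate received p53RE-bla cells, then compound, then rat liver microsomes and NADPH (both 0.5 mg/mL final). Plates were held 16 h at 37 C, and beta-lactamase activity was detected with LiveBLAzer over 2 h.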

Experiment [8] in a line: p53 small molecule agonists, cell-based qHTS assay with human liver microsomes: qHTS cell viability counter screen (AID 1963579). Note: nearly all actives have a fitted effect of over 45% in size. In outline: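 Tox21 library compounds, delivered from DMSO stocks, were tested on p53RE-bla cells together with 0.5 mg/mL human liver microsomes and 0.5 mg/mL NADPH (final) over 16 h at 37 C; CellTiter-Glo luminescence served as the cytotoxicity measure.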

A short description of experiment [9]: p53 small molecule agonists, cell-based qHTS assay with rat liver microsomes: qHTS cell viability counter screen (AID 1963580). Note: nearly all actives have a fitted effect of over 45% in size. In outline: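 Counter screen for cytotoxicity under metabolic activation: rat liver microsomes and NADPH, 0.5 mg/mL final each, added with compounds to p53RE-bla HCT-116 cells; 16 h at 37 C, then ATP luminescence read.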
A short description of experiment [10]: p53 small molecule agonists, cell-based qHTS assay: qHTS cell viability counter screen (AID 1963581). Note: nearly all actives have a fitted effect of over 45% in size. In outline:
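Counter screen read by CellTiter-Glo luminescence (ATP content, 30 min at room temperature), run in the same wells as the beta-lactamase reporter read. HCT-116 p53RE-bla cells saw compounds for 16 h at 37 C.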

Experiment [11] can be described thus: p53 small molecule agonists, cell-based qHTS assay (AID 1963582; active = well fitted activation curve with a large enough effect in the signal ratio in the repeat runs, not every such curve was filed as active; the % refers to the signal ratio; note: potency is the fitted concentration of half-maximal effect). An outline of the steps: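 Read-out is beta-lactamase FRET fluorescence after 2 h at room temperature with LiveBLAzer B/G substrate. p53 response element-bla cells were treated 16 h at 37 C with compounds in DMSO, added 5 h after seeding.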
Experiment [12] concerns the target 5-hydroxytryptamine receptor 2A (Homo sapiens) (UniProt P28223). Briefly: 5-hydroxytryptamine receptor 2A (HTR2A) small molecule agonists, cell-based qHTS assay (AID 1963587). Note: nearly all actives have a fitted effect of over 30% in size. An outline of the steps:
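HTR2A-CHO cells, plated 18 h at 37 C/5% CO2, dye-loaded 1 h at 37 C; compounds in DMSO added by pin tool (agonist mode). Intracellular calcium flux read as kinetic fluorescence on FDSS over 2 min at 1 s intervals.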

Experiment [13] has as its target Muscarinic acetylcholine receptor M1 (Homo sapiens) (UniProt P11229). Briefly: Cholinergic receptor muscarinic 1 (CHRM1) small molecule antagonists, cell-based qHTS assay (AID 1963588). Note: nearly all actives have a fitted effect of over 40% in size. Note: potency is the fitted concentration of half-maximal effect. An outline of the steps: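 Compounds were tested at 15 concentrations in three independent runs. Dye-loaded CHRM1-CHO cells were exposed 5 min at room temperature before stimulation by acetylcholine added at 50nM. Intracellular calcium was read kinetically on FDSS for 3 min.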

Experiment [14] has the same target. Briefly: Cholinergic receptor muscarinic 1 (CHRM1) small molecule agonists, cell-based qHTS assay (AID 1963589). Note: nearly all actives have a fitted effect of over 35% in size. In outline: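 Agonist-mode calcium-flux screen: compounds at 15 concentrations, three independent runs, were pin-transferred onto dye-loaded human CHRM1-CHO cells. Fluorescence was then recorded kinetically every second over minutes.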
The nature of experiment [15]: cAMP Responsive Elements (CRE) small molecule agonists, cell-based qHTS assay (AID 1963590). In outline: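 Agonist mode: compound added to CRE-bla HEK 293T cells (2,000/well, 18 h after plating) for 3 h at 37 C/5% CO2. Reporter activity detected via FRET beta-lactamase substrate, 2 h room-temperature loading.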
A short description of experiment [16]: cAMP Responsive Elements (CRE) small molecule antagonists, cell-based qHTS assay (AID 1963591; active = well fitted inhibition curve with a large enough effect in the signal ratio in the repeat runs, not every such curve was filed as active; the % refers to the signal ratio). An outline of the steps:
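Antagonist mode: compounds are added alongside the adenylyl cyclase activator NKH477 (0.25 uM final) to CRE-bla HEK293T cells for 3 h. LiveBLAzer FRET substrate, 2 h at room temperature, reports bla expression.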

Experiment [17] deals with Beta-2 adrenergic receptor (Homo sapiens) (UniProt P07550). Briefly: Adrenergic beta2 receptor (ADRB2) small molecule antagonists, cell-based qHTS assay (AID 1963592). Note: series mostly up to about 92 µM; nearly all actives have a fitted effect of over 50% in size. An outline of the steps: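 Assay format: CHO-ADRB2 cells, 18-20hr seeding at 37C/5% CO2, then compound plus 1nM isoproterenol agonist mix for 0.5hr RT. Homogeneous time-resolved fluorescence cAMP detection after 1hr, expressed as 665/615 nm ratio.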
Sequence of Beta-2 adrenergic receptor (Homo sapiens) (P07550 whole entry, looked up): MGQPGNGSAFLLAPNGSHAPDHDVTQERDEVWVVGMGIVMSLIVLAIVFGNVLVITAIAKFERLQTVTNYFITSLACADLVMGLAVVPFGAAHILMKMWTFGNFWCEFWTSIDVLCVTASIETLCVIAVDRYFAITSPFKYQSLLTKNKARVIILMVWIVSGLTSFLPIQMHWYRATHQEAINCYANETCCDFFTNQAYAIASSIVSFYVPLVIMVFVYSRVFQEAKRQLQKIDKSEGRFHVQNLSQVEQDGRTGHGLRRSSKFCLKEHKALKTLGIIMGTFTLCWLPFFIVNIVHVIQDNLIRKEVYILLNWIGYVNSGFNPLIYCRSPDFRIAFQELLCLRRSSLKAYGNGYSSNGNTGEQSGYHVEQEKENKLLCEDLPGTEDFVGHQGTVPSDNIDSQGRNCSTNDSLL

For experiment [18] the target is unchanged. In words: Adrenergic beta2 receptor (ADRB2) small molecule agonists, cell-based qHTS assay (AID 1963593).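 Note: CHO cells stably overexpressing human ADRB2.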 In outline:
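CHO cells stably over-expressing ADRB2 were plated overnight at 37C, then dosed with compounds plus a stimulation mix containing 100uM IBMX and 25uM Ro-20-1724 for 0.5hr at room temperature. cAMP was measured by HTRF competition, 1hr.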

Experiment [19] has as its target D(2) dopamine receptor (Homo sapiens) (UniProt P14416). Briefly: Dopamine D2 receptor (DRD2) small molecule agonists, cell-based qHTS assay (AID 1963594). Note: nearly all actives have a fitted effect of over 35% in size. In outline:
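HEK293 cells stably expressing DRD2 were cultured 24 h at 37 C, then given Ro20-1724 (0.1 mM final) and compounds for 10 min at room temperature. NKH477 (200nM) was then added for 30 min. cAMP was read by HTRF.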

The target is the same in experiment [20]. Briefly: Dopamine D2 receptor (DRD2) small molecule antagonists, cell-based qHTS assay (AID 1963595; active = well fitted inhibition curve with a large enough effect in the signal ratio in the repeat runs, with a control signal flat; the % refers to the signal ratio). In outline:
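HEK293 cells stably expressing DRD2 were preincubated with 0.1 mM Ro20-1724, then with compound for 10 min at room temperature. Cells were stimulated with 200 nM NKH477 plus 12 nM quinpirole for 30 min, and cAMP was read by HTRF.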

Unmarked numbers belong to inactive results. Inconclusive results are not listed. The source made the active and inactive calls. Unless noted, calls come from the whole dose curve.

Sequence of KiSS-1 receptor (Homo sapiens) (Q969F8 whole entry, looked up): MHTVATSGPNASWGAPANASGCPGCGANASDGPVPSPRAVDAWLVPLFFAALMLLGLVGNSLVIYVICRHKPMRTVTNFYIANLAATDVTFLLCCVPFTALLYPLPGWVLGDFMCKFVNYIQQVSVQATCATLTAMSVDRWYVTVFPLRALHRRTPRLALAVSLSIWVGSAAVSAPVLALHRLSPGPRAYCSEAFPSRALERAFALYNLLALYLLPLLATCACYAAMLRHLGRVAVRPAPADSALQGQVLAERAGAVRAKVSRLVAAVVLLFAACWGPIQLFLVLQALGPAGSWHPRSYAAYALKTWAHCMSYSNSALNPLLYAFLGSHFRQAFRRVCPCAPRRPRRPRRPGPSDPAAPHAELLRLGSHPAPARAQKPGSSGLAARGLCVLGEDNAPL
Sequence of D(2) dopamine receptor (Homo sapiens) (P14416 whole entry, looked up): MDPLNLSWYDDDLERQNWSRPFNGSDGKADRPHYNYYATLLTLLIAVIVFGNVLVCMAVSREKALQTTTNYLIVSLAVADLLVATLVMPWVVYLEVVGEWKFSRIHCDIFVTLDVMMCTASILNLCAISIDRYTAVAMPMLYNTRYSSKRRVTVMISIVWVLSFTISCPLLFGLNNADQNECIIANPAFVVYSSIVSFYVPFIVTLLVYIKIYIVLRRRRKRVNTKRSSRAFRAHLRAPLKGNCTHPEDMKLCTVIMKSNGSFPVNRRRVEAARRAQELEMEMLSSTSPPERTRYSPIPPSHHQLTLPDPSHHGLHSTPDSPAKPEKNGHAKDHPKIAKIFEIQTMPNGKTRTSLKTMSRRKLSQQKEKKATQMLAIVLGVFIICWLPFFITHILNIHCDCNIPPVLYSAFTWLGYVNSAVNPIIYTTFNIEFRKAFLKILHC
Sequence of 5-hydroxytryptamine receptor 2A (Homo sapiens) (P28223 whole entry, looked up): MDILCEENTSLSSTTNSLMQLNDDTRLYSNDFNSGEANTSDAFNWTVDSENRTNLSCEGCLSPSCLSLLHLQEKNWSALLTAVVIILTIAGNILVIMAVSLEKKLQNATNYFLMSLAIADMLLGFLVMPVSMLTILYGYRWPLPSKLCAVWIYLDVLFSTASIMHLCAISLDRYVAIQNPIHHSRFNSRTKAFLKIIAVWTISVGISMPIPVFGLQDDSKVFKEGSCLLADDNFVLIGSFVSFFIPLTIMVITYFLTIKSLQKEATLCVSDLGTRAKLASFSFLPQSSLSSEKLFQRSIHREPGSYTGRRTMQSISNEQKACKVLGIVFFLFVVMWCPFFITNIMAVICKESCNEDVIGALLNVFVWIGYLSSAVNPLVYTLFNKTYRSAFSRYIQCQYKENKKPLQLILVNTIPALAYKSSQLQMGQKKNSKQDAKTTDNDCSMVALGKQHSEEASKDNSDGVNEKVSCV
Sequence of Muscarinic acetylcholine receptor M1 (Homo sapiens) (P11229 whole entry, looked up): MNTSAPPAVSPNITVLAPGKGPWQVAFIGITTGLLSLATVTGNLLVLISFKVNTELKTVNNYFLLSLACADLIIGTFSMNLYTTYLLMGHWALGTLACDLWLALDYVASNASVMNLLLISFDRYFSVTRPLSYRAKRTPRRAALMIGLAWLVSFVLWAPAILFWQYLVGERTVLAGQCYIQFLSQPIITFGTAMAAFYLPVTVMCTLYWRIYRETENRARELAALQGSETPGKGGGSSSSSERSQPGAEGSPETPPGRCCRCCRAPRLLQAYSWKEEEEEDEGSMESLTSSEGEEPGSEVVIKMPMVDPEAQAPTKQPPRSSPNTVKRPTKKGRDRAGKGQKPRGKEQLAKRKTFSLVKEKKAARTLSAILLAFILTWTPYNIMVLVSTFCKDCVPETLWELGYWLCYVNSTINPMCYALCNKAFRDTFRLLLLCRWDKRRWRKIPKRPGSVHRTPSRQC
Sequence of Gonadotropin-releasing hormone receptor (Homo sapiens) (P30968 whole entry, looked up): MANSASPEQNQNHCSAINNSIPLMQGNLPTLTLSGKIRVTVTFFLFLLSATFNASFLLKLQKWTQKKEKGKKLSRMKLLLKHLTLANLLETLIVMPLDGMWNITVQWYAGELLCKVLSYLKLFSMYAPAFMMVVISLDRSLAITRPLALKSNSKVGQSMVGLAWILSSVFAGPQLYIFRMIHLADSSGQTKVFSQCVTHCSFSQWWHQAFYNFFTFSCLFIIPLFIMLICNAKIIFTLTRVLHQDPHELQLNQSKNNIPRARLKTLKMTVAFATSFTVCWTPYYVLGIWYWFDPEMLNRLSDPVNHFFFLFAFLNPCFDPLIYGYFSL

For `O=C(CCOCCOCCOCCOCCC(=O)Nc1c(I)cc(I)c(C(=O)O)c1I)Nc1c(I)cc(I)c(C(=O)O)c1I`, the Potency entry in experiment [1], in experiment [2], in experiment [3], in experiment [6], in experiment [7] and in [8] was “inactive” each time. Further, the Potency entry in experiment [9], in experiment [10], in experiment [11], in experiment [12], in [13] and in experiment [14] was “inactive” in each case. Moreover, the Potency entry in experiment [15], in [16], in experiment [17], in [18], in experiment [19] and in experiment [20] was “inactive” each time. Further, the result in experiment [4] and in experiment [5] was inactive.

With `CC(C)(O)c1coc(S(=O)(=O)NC(=O)Nc2c3c(cc4c2CCC4)CCC3)c1`, the Potency entry in [1], in experiment [3], in [6], in experiment [7], in experiment [8] and in experiment [9] was “inactive” throughout. Further, the Potency entry in experiment [10], in experiment [11], in [12], in [13], in experiment [14] and in experiment [16] was “inactive” in each case. Moreover, the Potency entry in experiment [17], in experiment [18], in experiment [19] and in experiment [20] was “inactive” throughout. Also, the Potency in [2] is 61.1 µM (active). Further, the outcome in [4] and in experiment [5] was inactive.

Turning to `CCOC(=O)Cn1cccc1-c1nc(-c2ccc(OC)cc2)c(-c2ccc(OC)cc2)s1`, the Potency result in experiment [1], in experiment [2], in experiment [3], in [6], in experiment [7] and in experiment [8] was “inactive” in each case. For the same compound, the Potency entry in experiment [9], in experiment [10], in experiment [11], in [12], in [13] and in [14] was “inactive” throughout. Further, the Potency entry in experiment [15], in experiment [17], in [18], in [19] and in experiment [20] was “inactive” in each case. Besides, the outcome in [4] and in experiment [5] was inactive.

As to `O=C(OC1C[C@H]2CC[C@@H](C1)[N+]21CCCC1)C(O)(c1ccccc1)c1ccccc1` (some centres not stated), the Potency result in experiment [1], in experiment [2], in [3], in experiment [6], in experiment [7] and in [8] was “inactive” in each case. In addition, the Potency entry in experiment [9], in [10], in experiment [11], in experiment [12], in [14] and in [15] was “inactive” each time. The Potency entry in experiment [16], in experiment [17], in experiment [18] and in [20] was “inactive” each time. Besides, the outcome in experiment [4] and in [5] was inactive. In addition, the Potency in [13] is 0.0015 µM (active).

In the case of `CC(CN1CC(=O)NC(=O)C1)N1CC(=O)NC(=O)C1` (configuration not stated), the Potency entry in experiment [1], in [2], in experiment [3], in experiment [6], in [7] and in [8] was “inactive” in each case. For the same compound, the Potency entry in [9], in [10], in experiment [12], in experiment [13], in experiment [14] and in experiment [15] was “inactive” throughout. In addition, the Potency entry in experiment [16], in experiment [17], in [18], in [19] and in experiment [20] was “inactive” throughout. Also, the result in experiment [4] and in experiment [5] was inactive. Also, the Potency in experiment [11] is 19.9 µM (active).

With `CCCCCCCCCCOC(C)=O`, the Potency result in [1], in experiment [2], in [3], in experiment [6], in experiment [7] and in experiment [8] was “inactive” throughout. Also, the Potency result in experiment [9], in [10], in experiment [11], in experiment [12], in experiment [13] and in experiment [14] was “inactive” each time. Besides, the Potency result in experiment [15], in experiment [16], in [17], in [18], in [19] and in [20] was “inactive” each time. Also, the result in experiment [4] and in experiment [5] was inactive.

Turning to `CN(C)C(=O)CNC(=O)Cc1ccccc1`, the Potency result in experiment [1], in experiment [2], in experiment [3], in experiment [6], in experiment [7] and in experiment [8] was “inactive” in each case. In addition, the Potency entry in experiment [9], in experiment [10], in experiment [11], in experiment [12], in experiment [13] and in experiment [14] was “inactive” throughout. Further, the Potency result in experiment [15], in experiment [16], in experiment [17], in [18], in [19] and in [20] was “inactive” throughout. The outcome in experiment [4] and in experiment [5] was inactive.

The record behind these values is PubChem BioAssay (Tox21).
